Measurements taken from PubChem BioAssay (NCATS).
Results filed as inconclusive are left out. Calls of active or inactive are those of the source. Calls follow the shape of the dose curve; as a rule, active = well fitted cell-killing curve with a large enough effect; inconclusive = small, poorly fitted or top-dose-only effect; inactive = flat fitted curve, though single readings scatter.

assay: Cell Viability - LYMP2-015 (AID 971); settings: LYMP2-015 lymphoblastoid cell viability; series mostly up to 92.2 µM; activity change, negative = lower viability: at the top concentration;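 also: cells exposed to compound for 24 h; nearly all actives have a fitted effect of over 55% in size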;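 as to activity change, negative = lower viability: 0% = DMSO only and full effect = 92 µM tetraoctylammonium bromide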
Description: NIH Chemical Genomics Center [NCGC]
NIH Molecular Libraries Screening Centers Network [MLSCN]
National Institutes of Environmental Health Sciences [NIEHS]
National Toxicology Program [NTP]
We have developed a 1536-well cell-based assay for quantitative high throughput screening (qHTS) against a number of cell lines to determine in vitro cytotoxicity of small molecules. This particular assay uses a human lymphoblastoid cell line (LYMP2-015) purchased from Coriell Institute for Medical Research.
NCGC Assay Protocol Summary:
The CellTiter-Glo luminescent cell viability assay (Promega) is a homogeneous method to measure the number of viable cells in culture. The end point readout of this assay is based on quantitation of intracellular ATP, an indicator of metabolic activity, using the luciferase reaction. Luciferase catalyzes the oxidation of beetle Luciferin to oxyluciferin and light in the presence of ATP. The luminescent signal is proportional to amount of ATP present.
Using the CellTiter-Glo luminescent cell viability assay, the amount of cellular ATP was measured in the lymphoblastoid cell line with complete culture medium following compound treatment for 24 hours. The assay was performed in opaque white Kalypsys 1536-well plates. In the screen, tetraoctylammonium bromide was used as positive control. Library compounds were measured for their ability to cause acute toxicity in the cell line, as reflected by a decrease in intracellular ATP levels, in a concentration-dependent manner. […] AC50 values were determined from concentration-response data modeled with the standard Hill equation.
qHTS protocol for CellTiter Glo lymphoblastoid cellular assay
[Step] [Parameter] [Value] [Description]
1. Reagent; 5 uL; 2500 lymphoblastoid cells/well
2. Time; 5 hr; 37 C incubation
4. Controls; 23 nL; Tetraoctylammonium bromide 6.4pM to 92 uM
5. Time; 24 hr; 37 C incubation
6. Reagent; 5 uL; CellTiter Glo reagent
7. Time; 30 min; Room Temperature
8. Detection; Luminescence; Viewlux plate reader
Keywords: cell viability, cytotoxicity, lymphoblastoid cell line, luminescence, NTPHTS, NTPHTS_NCGC, NIEHS, DSSTox, MLSMR, MLSCN, NIH Roadmap, qHTS, NCGC
Potency is read from the fitted curve at half-maximal effect.

SMILES | Potency | activity change, negative = lower viability
CC(C)(C)c1ccc(O)c(O)c1 | 31.6 µM (active) | 
Oc1ccccc1 |  | -1.61% (inactive)
CCCC(=O)c1cc(O)c(O)cc1O |  | -20.1% (inactive)
Nc1ccc(O)cc1 | 31.6 µM (active) | 
O=C(Oc1ccccc1)c1ccccc1O |  | -10.4% (inactive)
Cc1cc(C(C)(C)C)c(O)c(C(C)(C)C)c1 |  | -15.9% (inactive)
OCc1c[nH]c2ccccc12 |  | -0.347% (inactive)
c1ccc2occc2c1 |  | -20% (inactive)
CCCCC(CC)COC(=O)c1ccccc1C(=O)O (stereo unspecified) |  | -6.61% (inactive)
Nc1c2ccccc2nc2ccccc12 | 10 µM (active) | 
COc1cc(C=O)ccc1O |  | 4.47% (inactive)
Nc1cccc2c(N)cccc12 |  | -16.2% (inactive)
CC(C)C(C)(C)C(C)(C)C(C)(C)S |  | 6.81% (inactive)
Cc1ccc(O)cc1 |  | -3.2% (inactive)
CCCCCCCCCCCCCCCC[n+]1ccccc1 | 15.8 µM (active) | 
O=C(c1ccccc1)c1ccccc1 |  | 7.38% (inactive)
C1=CC2C3C=CC(C3)C2C1 (stereo unspecified) |  | 0.102% (inactive)
CC(=O)OC/C=C(C)/C=C/C=C(C)/C=C/C1=C(C)CCCC1(C)C | 50.1 µM (active) | 
O=C(NO)c1ccccc1 |  | -4.4% (inactive)
Brc1ccccc1-c1ccccc1 |  | -0.727% (inactive)
CC(C)(c1ccc(O)cc1)c1ccc(O)cc1 | inactive | 
